Legend:
[1] = system: Vero E6 infected with SARS-CoV-2; assay: morphology score (similarity to uninfected cells); higher = more like uninfected cells; details: 24 h
[2] = system: Vero E6 infected with SARS-CoV-2; assay: SARS-CoV-2 infection rate relative to infected DMSO; higher = more infection, active = 60 or less; details: 24 h

## O=C(CCBr)N1CCN(C(=O)CCBr)CC1 [pipobroman] (10 µM)
[1]
  morphology score: 0.23
[2]
  SARS-CoV-2 infection rate: 98.5% (inactive)

## OC(c1ccccc1)(c1ccccc1)C12CC[N+](CCOCc3ccccc3)(CC1)CC2 [umeclidinium] (10 µM)
[1]
  morphology score: 0.162
[2]
  SARS-CoV-2 infection rate: 101% (inactive)

## N[C@@H](CSS(=O)(=O)O)C(=O)O [S-sulfo-L-cysteine] (10 µM)
[1]
  morphology score: 0.254
[2]
  SARS-CoV-2 infection rate: 90% (inactive)

## CC[C@H](CC[C@@H](C)[C@H]1CC[C@H]2[C@@H]3CC=C4C[C@@H](O)CC[C@]4(C)[C@H]3CC[C@]12C)C(C)C [beta-Sitosterol] (10 µM)
[1]
  morphology score: 0.119
[2]
  SARS-CoV-2 infection rate: 99% (inactive)

## COc1ccccc1Oc1c(NS(=O)(=O)c2ccc(C)cn2)nc(-c2ccncc2)nc1OC (10 µM)
[1]
  morphology score: 0.183
[2]
  SARS-CoV-2 infection rate: 85.5% (inactive)

## On1ncc(C2CCNCC2)c1-c1cccc(-c2ccccc2)c1 (10 µM)
[1]
  morphology score: 0.0231
[2]
  SARS-CoV-2 infection rate: 108% (inactive)

## CCOC(=O)[C@H](CCc1ccccc1)N[C@@H](C)C(=O)N1[C@H](C(=O)O)C[C@@H]2CCC[C@@H]21 [ramipril] (10 µM)
[1]
  morphology score: 0.0476
[2]
  SARS-CoV-2 infection rate: 98.5% (inactive)

## Oc1ccc(Cl)cc1Cc1cc(Cl)ccc1O [dichlorophen] (10 µM)
[1]
  morphology score: 0.14
[2]
  SARS-CoV-2 infection rate: 99.5% (inactive)

## CCCCC/C=C\C/C=C\C/C=C\CCCCC(=O)O [gamma-linolenic-acid] (10 µM)
[1]
  morphology score: 0.0589
[2]
  SARS-CoV-2 infection rate: 102% (inactive)

## CC1(C)S[C@@H]2[C@H](NC(=O)[C@H](N)c3ccccc3)C(=O)N2[C@H]1C(=O)O [ampicillin] (10 µM)
[1]
  morphology score: 0.141
[2]
  SARS-CoV-2 infection rate: 102% (inactive)

## O=C(O)c1ccc(S(=O)(=O)N(Cl)Cl)cc1 [halazone] (10 µM)
[1]
  morphology score: 0.13
[2]
  SARS-CoV-2 infection rate: 95% (inactive)

## Cc1ncc[nH]1 [2-methylimidazole] (10 µM)
[1]
  morphology score: 0.049
[2]
  SARS-CoV-2 infection rate: 95% (inactive)

## C/C1=C/C[C@@H](/C(C)=C/c2csc(C)n2)OC(=O)C[C@H](O)C(C)(C)C(=O)[C@H](C)[C@@H](O)[C@@H](C)CCC1 [epothilone-D] (0.833333 µM)
[1]
  morphology score: -0.105
[2]
  SARS-CoV-2 infection rate: 107% (inactive)

## NC(=O)NCCN1CCN(c2cccc(C(F)(F)F)c2)CC1 [fluprazine] (10 µM)
[1]
  morphology score: 0.0715
[2]
  SARS-CoV-2 infection rate: 106% (inactive)

## CO/N=C1\C[C@]2(C[C@@H]3C[C@@H](C/C=C(\C)C[C@@H](C)/C=C/C=C4\CO[C@@H]5[C@H](O)C(C)=C[C@@H](C(=O)O3)[C@]45O)O2)O[C@H](/C(C)=C/C(C)C)[C@H]1C [moxidectin] (10 µM)
[1]
  morphology score: 0.272
[2]
  SARS-CoV-2 infection rate: 98.5% (inactive)

## COc1cc(OC)cc(-c2ccc3c(-c4ccc(F)cc4)n[nH]c3n2)c1 (10 µM)
[1]
  morphology score: 0.102
[2]
  SARS-CoV-2 infection rate: 106% (inactive)

## CC(C)c1cccc2c(-c3ccccc3)cc(-c3ccc(-c4ccc(C(=O)O)cc4)[nH]3)nc12 (10 µM)
[1]
  morphology score: 0.104
[2]
  SARS-CoV-2 infection rate: 87.5% (inactive)

## O=C1CCC[C@@H]2[C@H]3CCCN4CCC[C@@H](CN12)[C@@H]34 [matrine] (10 µM)
[1]
  morphology score: 0.0694
[2]
  SARS-CoV-2 infection rate: 112% (inactive)

## COc1ccc(-n2c(SCCCN3C(=O)c4cccc5cccc(c45)C3=O)nnc2-c2ccncc2)cc1 (0.833333 µM)
[1]
  morphology score: 0.102
[2]
  SARS-CoV-2 infection rate: 108% (inactive)

## CC(=O)O[C@@]12CO[C@@H]1C[C@H](O)[C@@]1(C)C(=O)[C@H](O)C3=C(C)[C@@H](O)C[C@@](O)([C@@H](OC(=O)c4ccccc4)[C@H]21)C3(C)C [10-deacetylbaccatin] (10 µM)
[1]
  morphology score: 0.18
[2]
  SARS-CoV-2 infection rate: 109% (inactive)

## CN(C)C/C=C/C(=O)Nc1cc2c(Nc3ccc(F)c(Cl)c3)ncnc2cc1O[C@H]1CCOC1 [afatinib] (0.833333 µM)
[1]
  morphology score: -0.0622
[2]
  SARS-CoV-2 infection rate: 114% (inactive)

## Cc1sc2c(c1C)C(c1ccc(Cl)cc1)=N[C@@H](CC(=O)Nc1ccc(O)cc1)c1nnc(C)n1-2 (10 µM)
[1]
  morphology score: -0.169
[2]
  SARS-CoV-2 infection rate: 114% (inactive)

## O=Cc1cn(Cc2ccc(Cl)cc2)c2ccccc12 [oncrasin-1] (10 µM)
[1]
  morphology score: 0.108
[2]
  SARS-CoV-2 infection rate: 110% (inactive)

## O=C(N[C@H]1CN2CCC1CC2)c1ccc2c(c1)OCCO2 (10 µM)
[1]
  morphology score: -0.0253
[2]
  SARS-CoV-2 infection rate: 100% (inactive)

## C=C1/C(=C\C=C2/CCC[C@]3(C)[C@@H]([C@H](C)OCCC(C)(C)O)CC[C@@H]23)C[C@@H](O)C[C@@H]1O [maxacalcitol] (10 µM)
[1]
  morphology score: -0.0664
[2]
  SARS-CoV-2 infection rate: 122% (inactive)

## Cc1nn(C)c2c1C(c1ccc(C(F)(F)F)cc1)C(C#N)=C(N)O2 (configuration not stated) (10 µM)
[1]
  morphology score: 0.0472
[2]
  SARS-CoV-2 infection rate: 98% (inactive)
